APOBEC3A inh: APOBEC3A ssDNA deaminase inhibitors, primary screen, selectivity assay for APOBEC3G inhibitor project, biochemical, FAM/TAMRA oligo cleavage fluorescence; DNA dC->dU-editing enzyme APOBEC-3A (Homo sapiens), P31941; recombinant A3A, FAM/TAMRA ssDNA deamination fluorescence; inhibition, % at 20 µM; 330,000 tested, 0.41% active;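 active = at least 40% inhibition at 20 µM here, with at most 30% in a related deaminase screen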
ALR inh: inhibitors of human ALR sulfhydryl oxidase, primary screen, biochemical, H2O2 detection, HRP-luminol luminescence, single point | FAD-linked sulfhydryl oxidase ALR (Homo sapiens), P55789 | purified ALR, DTT oxidation | inhibition, % (concentration not given with the values) | 290,000 tested, 3.8% active;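 active = mean replicate inhibition above about 79%, with every replicate also reaching it, limit read from the data; inconclusive = only one of the two criteria met; inactive = mean below limit and not every replicate reaching it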
Target sequence (P55789 whole entry, looked up): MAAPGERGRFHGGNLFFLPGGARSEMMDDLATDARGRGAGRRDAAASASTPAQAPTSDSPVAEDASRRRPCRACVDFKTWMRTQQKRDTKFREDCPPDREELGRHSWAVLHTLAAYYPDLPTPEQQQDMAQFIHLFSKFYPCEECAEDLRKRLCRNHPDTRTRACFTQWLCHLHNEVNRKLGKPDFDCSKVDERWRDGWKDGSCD
A3G deaminase: APOBEC3G DNA deaminase inhibitors, primary screen, biochemical, fluorescence, single-stranded DNA substrate, uHTS. 330,000 tested, 0.28% active. DNA dC->dU-editing enzyme APOBEC-3G (Homo sapiens), Q9HC16. inhibition, % at 20 µM. AID 493012, 2011. recombinant A3G, ssDNA deamination FAM/TAMRA fluorescence;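 active = inhibition of at least 40% at 20 µM, with no more than 30% in the related APOBEC3A deaminase screen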
Target sequence (Q9HC16 whole entry, looked up): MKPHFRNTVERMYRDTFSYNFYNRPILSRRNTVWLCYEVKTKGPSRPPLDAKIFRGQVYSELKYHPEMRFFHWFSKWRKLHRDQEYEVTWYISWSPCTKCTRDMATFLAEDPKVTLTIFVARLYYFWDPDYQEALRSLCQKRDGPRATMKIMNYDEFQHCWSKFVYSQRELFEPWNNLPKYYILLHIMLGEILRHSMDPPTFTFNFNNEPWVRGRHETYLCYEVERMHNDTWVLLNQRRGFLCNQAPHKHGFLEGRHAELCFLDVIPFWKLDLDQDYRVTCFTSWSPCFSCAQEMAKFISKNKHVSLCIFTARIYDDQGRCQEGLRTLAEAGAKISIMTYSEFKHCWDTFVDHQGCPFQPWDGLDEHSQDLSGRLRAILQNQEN
CendR NRP1 mod: modulators of CendR peptide binding to NRP-1, primary screen, biochemical, fluorescence polarization, uHTS; 360,000 tested, 0.85% active; FAM-RPARPAR peptide binding to NRP-1; AID 602438, 2012; inhibition, % at 25 µM; Neuropilin-1 (Homo sapiens), O14786;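 active = inhibition or corrected inhibition above about 18%, plus a signal ratio from 0.5 to 1.5, limit read from the data, passing the limit was not always enough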
M18AAP inhibitor: PfM18AAP inhibitors, malaria aminopeptidase, primary screen, biochemical, QFRET, recombinant enzyme. M18 aspartyl aminopeptidase (Plasmodium falciparum 3D7). H-Glu-NHMec fluorogenic cleavage. inhibition, % at 7.35 µM. 290,000 tested, 1.2% active. AID 1822, 2009;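 active = inhibition above the campaign mean inhibition over all tested compounds plus 3 SD, cut at about 28% in these data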
Yeast superoxide: reduction of superoxide in aged yeast, primary screen, HTS; S. cerevisiae aged cells, superoxide DHE fluorescence; active compounds read low; superoxide response (% of plate mean), % at 10 µM; 330,000 tested, 0.18% active; AID 2690, 2010;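 active = superoxide response under a set limit, about three screen SD below normal, cut at about 65% in these data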;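 note: yeast aged for seven days with compound at 30 °C before DHE staining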
Hits are given with their value; - = inactive; ? = inconclusive; . = not tested or not shown; ! = a repeat was not active. Compounds with a hit are over-represented: about 5.2% of the library has one in this group of screens.

SMILES	APOBEC3A inh	ALR inh	A3G deaminase	CendR NRP1 mod	M18AAP inhibitor	Yeast superoxide
COc1nc(-c2ccccc2)cc(-c2ccc(OC)c(OC)c2)n1	-	-	-	-	-	-
Nc1nc2ccc(S(=O)(=O)N3CCCCC3)cc2s1	-	98	-	-	-	-
COc1cc(/C=C/c2sc3ccccc3[n+]2CCCS(=O)(=O)[O-])ccc1O	-	99	-	-	-	-
COc1ccc(NC(=O)CCS(=O)(=O)c2cc3c(cc2C)NC(=O)CO3)cc1	-	-	-	-	-	-
COc1cccc(COC(=O)CSCC(=O)Nc2cccc(C)c2)c1OC	-	-	-	-	.	-
Cc1cccc(-c2nc(CS(=O)CC(=O)NC3CCCCC3)c(C)o2)c1 (stereo not given)	-	99	-	-	-	-
O=c1[nH]c(Nc2ccccn2)cc2ccccc12	-	-	-	44.9	.	-
COc1ccc(N2C(=O)CSC23CCCCC3)cc1	-	98.5	-	-	-	-
COc1ccc(N2CC(O)(c3ccc(C)cc3)[N+]3=C2CCCC3)cc1 (stereo not given)	-	-	-	-	-	-
Cc1cc(C)nc(NS(=O)(=O)c2ccc(NC(=O)NC3CCCCC3)cc2)n1	-	98	-	-	-	-
S=c1[nH]nc(COc2ccccc2)n1/N=C/c1ccc(Br)cc1	-	-	-	-	-	-
CC(C)(C)c1ccc(CNc2ccc([N+](=O)[O-])cn2)cc1	.	-	.	32	-	-
CCOc1cc(/C=C2\SC(=S)N(Nc3ccccc3)C2=O)ccc1O	-	80.7	-	-	-	-
O=[N+]([O-])c1ccc(F)cc1OCc1cccc(S(=O)(=O)N2CCOCC2)c1	-	-	-	-	.	-
CCCC(=O)NCc1ccc2c(c1)cc(C)n2C	-	-	-	-	-	-
CCCOC(=O)C(C)n1c(-c2ccccc2)nc2ccccc2c1=O (stereo not given)	-	91	-	-	-	-
COc1ccc(-c2nc(NC3=NCCCCC3)sc2C)cc1	-	98.5	-	-	-	-
Cc1ccc(/C=N/Nc2nc3ccccc3[nH]2)s1	-	-	-	29	-	-
CC(C)NC(=O)c1cnn2c1NC(c1cccs1)CC2C(F)(F)F (stereo not given)	-	-	-	-	-	-
CCOC(=O)Nc1ccc2c(c1)N(C(=O)OC)c1ccccc1CC2	.	-	.	-	-	-
CCC1Nc2ncnc(N3CCCCC3)c2N(Cc2ccc(C)cc2)C1=O (stereo not given)	-	-	-	29.4!	.	-
Fc1ccc(-c2nn3c(C4COc5ccccc5O4)nnc3s2)cc1 (stereo not given)	-	-	-	-	-	-
O=C(Nc1ccc(Cl)c(S(=O)(=O)N2CCOCC2)c1)C1=NN(c2ccccc2)C(=O)CC1	-	-	-	-	.	-
CCCCn1c(N)c(N(CCC(C)C)C(=O)c2ccc([N+](=O)[O-])s2)c(=O)[nH]c1=O	-	-	-	-	.	-
COc1cc(NC(=O)CN2CCN(C(=O)c3ccco3)CC2)c(C)cc1[N+](=O)[O-]	.	.	.	-	.	.
SMILES	APOBEC3A inh	ALR inh	A3G deaminase	CendR NRP1 mod	M18AAP inhibitor	Yeast superoxide
CC(=O)Nc1ccc(C23CC4CC(CC(C4)C2)C3)cc1	-	-	-	-	-	-
CN1C[C@@H]2[C@@H]3C(=O)N(Cc4ccccc4)C(=O)[C@@H]3[C@](C)(C1=O)N2C(=O)c1ccc(Cl)cc1	-	-	-	31	.	-
COC(=O)c1sccc1S(=O)(=O)Nc1ccc(Cl)cc1	-	-	-	-	-	-
Cc1ccc(C(=O)NC2CCCC2)s1	-	-	-	-	-	-
Cc1c(N=NC2=C(O)CCCC2=O)c(=O)n(-c2ccccc2)n1C	-	-	-	-	32	-
CC1(C)CC(=O)C2=C(C1)Nc1ccccc1NC2c1cccs1 (stereo not given)	-	99	-	-	-	-
COc1ccc(NC(=O)Nc2cccc(C(F)(F)F)c2)cn1	-	-	-	28	-	-
COc1ccc(-c2nc(N)n[nH]2)cc1OC	-	-	-	-	-	-
C=CCn1c(SCC(=O)NC2CC2)nc2sc(CC)cc2c1=O	-	-	-	-	-	-
CCCCN(CCCC)c1ccc(C(=O)c2ccccc2C(=O)O)c(O)c1	-	90	-	-	-	-
c1ccc2c(c1)CCCN2Cc1nnnn1CC1CCCO1 (stereo not given)	-	-	-	23.8	-	-
CC(C)(O)C#Cc1ccc([C@@H]2C[C@H]3CN(c4ccccc4)C(=O)[C@]34CCCN24)s1	-	91.5	-	-	-	-
Cc1cc(O)c(C(=O)/C=C/c2ccccc2)c(=O)o1	-	-	-	-	-	-
CCCCOc1cccc(C(=O)Nc2ccc(S(=O)(=O)Nc3nnc(CC)s3)cc2)c1	-	97	-	-	-	-
Cc1ccc2nsnc2c1S(=O)(=O)N1CCOCC1	-	98	-	-	-	-
CCSc1nnc(NC(=O)CSc2nnc(CNC(=O)c3ccc(OC)cc3)o2)s1	-	.	-	-	-	-
CCOc1ccc(CN(C)C(C)C(=O)Nc2ccc([N+](=O)[O-])cc2Cl)cc1OC (stereo not given)	-	-	-	-	-	-
COc1ccc(Nc2nc(Cl)nc(NCCO)n2)cc1	-	.	-	-	-	-
C#CCOCCOCCOCCNc1nc(N2CCN(C(=O)Cn3cc(CC(C)O)nn3)CC2)nc(N2CCN(C(=O)[C@H]([C@@H](C)CC)n3cc(CCCCN)nn3)CC2)n1 (stereo not given in full)	.	.	.	-	.	.
CCOC(=O)[C@H]1[C@H]2COc3cc(OC)ccc3[C@@H]2N2C(=O)CN(Cc3ccc(OC)cc3)C(=O)[C@@]12C	-	-	-	-	.	-
O=C(CSC(=S)N1CCSCC1)c1ccccc1	-	.	-	-	-	.
Cc1cc(Cl)c(OCCCN(C)C)c(Br)c1	-	.	-	-	-	-
COc1cc(OC)c(NC(C)C(=O)NCc2ccccc2)cc1Cl (stereo not given)	-	93.5	-	-	-	-
CCCOc1ccc(/C(O)=C2/C(=O)C(=O)N(CCCOC)C2c2cccnc2)cc1 (stereo not given)	-	-	-	28	-	-
O=C(c1ccc(Cn2c(=O)[nH]c3ccccc3c2=O)cc1)N1CCN(c2ccc(Cl)cc2)CC1	-	-	-	25.3	-	-
SMILES	APOBEC3A inh	ALR inh	A3G deaminase	CendR NRP1 mod	M18AAP inhibitor	Yeast superoxide
COc1cccc(C2Nc3ccccc3C(=O)N2c2ccc(F)cc2)c1O (stereo not given)	-	-	-	-	-	-
CCCC(C)NC(=O)COc1ccc(S(=O)(=O)c2ccc(OCC(=O)NC(C)CCC)cc2)cc1 (stereo not given)	-	-	-	-	-	-
COc1cccc(/C=N/Nc2snc(SC)c2C#N)c1O	-	85.8	-	-	-	-
O=C(CNc1ccc2ccccc2c1)NNC1=NCCC1	-	84	-	-	-	-
O=C1N[C@@H](c2ccccc2)COC(=O)[C@H](Cc2ccc(F)cc2)CC/C=C/C[C@@H]1CC(=O)N(CCO)Cc1ccccc1	-	-	-	-	.	-
O=C(NCc1ccco1)/C(=C\C=C\c1ccccc1)NC(=O)c1ccccc1Br	-	.	-	-	-	-
COc1ccc2nc(C)cc(SCC(=O)NNC(=O)COc3ccccc3)c2c1	-	-	-	-	-	-

Assay outcomes deposited in PubChem BioAssay by several laboratories.
